Assay results from PubChem BioAssay (NCATS).
Inconclusive results are not listed. Where a call stands in place of a potency, no number is given. The source made the active and inactive calls. Calls follow the shape of the dose curve; as a rule, active = well fitted curve in the direction sought with a large enough effect; inconclusive = small, poorly fitted or top-dose-only effect, or another doubt; inactive = no such curve, though single readings can be large; an effect the other way counts as inactive or inconclusive.

Tests used:
[1] = qHTS of pediatric cancer cell lines to identify multiple opportunities for drug repurposing: Primary screen for TC32 cells (AID 1347089); also: nearly all actives have a fitted effect of over 60% in size
Procedure, shortened: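 Luminescent CellTiter-Glo read-out of metabolically active TC32 cells after 48 h compound exposure. Primary: MIPE 11-point, 0.78 nM–46 µM; NPC 8-point, 0.59 nM–46 µM. Confirmatory: 11-point dilutions.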

[2] = qHTS of pediatric cancer cell lines to identify multiple opportunities for drug repurposing: Primary screen for DAOY cells (AID 1347090); also: nearly all actives have a fitted effect of over 55% in size
Procedure, shortened: (§1)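 Eight- or eleven-point concentration series, 48 h treatment at 37 degrees C in growth media; readout CellTiter-Glo luminescence. Potency and efficacy were taken from the concentration-response curves.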

[3] = qHTS of pediatric cancer cell lines to identify multiple opportunities for drug repurposing: Primary screen for SJ-GBM2 cells (AID 1347091)
Procedure, shortened: as §1

[4] = qHTS of pediatric cancer cell lines to identify multiple opportunities for drug repurposing: Primary screen for A673 cells (AID 1347092); also: nearly all actives have a fitted effect of over 45% in size
Procedure, shortened: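 A673 cells (500-1,000 cells/well in growth media) were pre-incubated 5 h at 37 degrees C, then exposed to compounds for 48 h. Viability was read as CellTiter-Glo luminescence; concentration-response curves came directly from the primary screen.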

[5] = qHTS of pediatric cancer cell lines to identify multiple opportunities for drug repurposing: Primary screen for BT-37 cells (AID 1347094)
Procedure, shortened: (§2)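 Cells seeded at 500-1,000 cells/well in growth media, rested 5 hours at 37 degrees C, 5% CO2, then dosed; MIPE compounds at 11-point (from 0.78 nM) and NPC at 8-point (from 0.59 nM) final concentrations. Viability by CellTiter-Glo luminescence after 48 hours.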

[6] = qHTS of pediatric cancer cell lines to identify multiple opportunities for drug repurposing: Primary screen for NB-EBc1 cells (AID 1347095)
Procedure, shortened: as §2

[7] = qHTS of pediatric cancer cell lines to identify multiple opportunities for drug repurposing: Primary screen for U-2 OS cells (AID 1347096); also: nearly all actives have a fitted effect of over 50% in size
Procedure, shortened: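 Cells (500-1,000/well) in growth media were settled 5 h at 37 degrees C, then given compounds for 48 h. Viability was read as CellTiter-Glo luminescence. Primary runs used MIPE at 11 points (0.78 nM-46 µM) and NPC at 8 points (0.59 nM-46 µM); follow-ups used 11 points.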

[8] = qHTS of pediatric cancer cell lines to identify multiple opportunities for drug repurposing: Primary screen for SK-N-SH cells (AID 1347098); also: nearly all actives have a fitted effect of over 65% in size
Procedure, shortened: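 Cells (500-1,000/well) rested 5 h, then received compounds for 48 h; metabolically active cells were measured by CellTiter-Glo luminescence. Final concentrations spanned up to 46 µM (MIPE, 11-point) or 0.59 nM-46 µM (NPC, 8-point) in primary screens, 11-point in follow-ups.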

[9] = qHTS of pediatric cancer cell lines to identify multiple opportunities for drug repurposing: Primary screen for SK-N-MC cells (AID 1347093)
Procedure, shortened: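 Metabolically active cells were quantified by ATP-dependent luminescence (CellTiter-Glo, 15 min at room temperature) following 48 h treatment. Cells had been plated at 500-1,000 per well and settled for 5 h beforehand.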

[10] = qHTS of pediatric cancer cell lines to identify multiple opportunities for drug repurposing: Primary screen for Saos-2 cells (AID 1347097); also: nearly all actives have a fitted effect of over 40% in size
Procedure, shortened: as §2
Potency is read from the fitted curve at half-maximal effect.

SMILES	Potency [1]	Potency [2]	Potency [3]	Potency [4]	Potency [5]	Potency [6]	Potency [7]	Potency [8]	Potency [9]	Potency [10]
O=C(O)C1=CO[C@@H](O[C@@H]2O[C@H](CO)[C@H](O)[C@H](O)[C@H]2O)[C@@H]2C(CO)=CC[C@H]12	inactive	inactive	inactive	inactive	inactive	inactive	inactive	21.5 µM (active)	–	–
Cc1ccc2c(=O)c3cccc(CC(=O)O)c3oc2c1C	inactive	14.8 µM (active)	inactive	9.35 µM (active)	–	–	inactive	24.1 µM (active)	16.6 µM (active)	–
N#CC(c1ccc(Cl)cc1)c1c(Cl)cc(-n2ncc(=O)[nH]c2=O)cc1Cl (stereo not drawn)	inactive	9.35 µM (active)	23.5 µM (active)	11.8 µM (active)	–	–	–	–	9.35 µM (active)	9.35 µM (active)
O=C(CO)N1CCC(c2[nH]nc(-c3ccc(Cl)cc3)c2-c2ccncn2)CC1	inactive	inactive	–	inactive	–	–	inactive	inactive	inactive	–
CN(C)c1ccccc1CN1CCCN(Cc2ccccc2N(C)C)C1c1ccncc1	inactive	inactive	–	18.7 µM (active)	–	20.9 µM (active)	–	–	26.4 µM (active)	–
CCN1C[C@H](C)n2c(c(O)c3c(=O)n(Cc4ccc(F)c(Cl)c4)nc(C(=O)NC)c32)C1=O	inactive	inactive	–	inactive	inactive	inactive	–	inactive	inactive	inactive
COc1cc(F)c(C(C)C)cc1-c1ccc(C(F)(F)F)cc1CN1C(=O)O[C@H](c2cc(C(F)(F)F)cc(C(F)(F)F)c2)[C@@H]1C	inactive	inactive	–	inactive	–	14.8 µM (active)	inactive	–	inactive	–
N=C1SC(=Cc2ccc(-c3ccc4c(c3)C(=O)NC4=O)o2)C(=O)N1c1ccc(Br)cc1	inactive	inactive	2.64 µM (active)	–	–	3.72 µM (active)	inactive	inactive	–	–
CNC(=O)c1ccc2c(C(=Nc3cccc(CN(C)C)c3)c3ccccc3)c(O)[nH]c2c1	inactive	inactive	–	11.8 µM (active)	–	–	inactive	21.5 µM (active)	23.5 µM (active)	–
O=C(O)c1nc(=O)[nH]c(=O)[nH]1	inactive	inactive	–	inactive	inactive	inactive	inactive	inactive	inactive	inactive
CN1CCN(c2ncc(-c3cc(Cl)cc(Cl)c3Cl)c(N)n2)CC1	inactive	inactive	–	2.35 µM (active)	3.06 µM (active)	–	inactive	21.5 µM (active)	10.5 µM (active)	–
Cc1ccc(NC(=O)c2cccc(N(C)C)c2)cc1NC(=O)c1ccc(O)cc1	13100 nM (active)	inactive	–	0.148 µM (active)	3.85 µM (active)	11.8 µM (active)	–	15.2 µM (active)	0.187 µM (active)	–
CN1C(=O)C[C@H](C(=O)N[C@@H](Cc2cnc[nH]2)C(=O)N2CCC[C@@H]2C(N)=O)NC1=O	inactive	inactive	inactive	–	–	–	inactive	inactive	–	inactive
CNC(=O)c1cc(COc2nnc(Nc3ccc(Cl)cc3)c3ccoc23)ccn1	inactive	23.5 µM (active)	20.9 µM (active)	–	–	23.5 µM (active)	–	inactive	23.5 µM (active)	18.7 µM (active)
CCNC(=O)Nc1ccc(Oc2ncnc(N)c2C=NOC)cc1Cl	inactive	inactive	5.26 µM (active)	–	inactive	2.64 µM (active)	–	inactive	4.69 µM (active)	–
COc1nccc(-c2c(-c3ccc(F)cc3)ncn2C2CCC(O)CC2)n1 (stereo not drawn)	inactive	inactive	–	inactive	–	inactive	inactive	inactive	inactive	–
CC(C)(C)c1nc(-c2cccc(NS(=O)(=O)c3c(F)cccc3F)c2F)c(-c2ccnc(N)n2)s1	inactive	18.7 µM (active)	inactive	–	inactive	inactive	–	inactive	–	inactive
C[C@@H](O)[C@H]1C(=O)N2C(C(=O)OCOC(=O)C(C)(C)C)=C(SC3CN(C4=NCCS4)C3)[C@H](C)[C@H]12	inactive	inactive	inactive	–	–	inactive	inactive	inactive	–	inactive
N#CC(c1ccnc(NCCc2cccnc2)n1)c1nc2ccccc2s1 (stereo not drawn)	inactive	29.6 µM (active)	9.35 µM (active)	–	24.3 µM (active)	–	–	–	11.8 µM (active)	18.7 µM (active)
N#Cc1ccc(Oc2ccc3c(c2)COB3O)cc1	inactive	inactive	–	inactive	–	–	inactive	–	14.8 µM (active)	inactive
C[C@@H]1CC=CC=CC=CC=C[C@@H](O[C@@H]2O[C@H](C)[C@@H](O)[C@H](N)[C@H]2O)C[C@@H]2O[C@](O)(C[C@@H](O)C[C@@H]3O[C@@H]3C=CC(=O)O1)C[C@H](O)[C@@H]2C(=O)O	inactive	7.43 µM (active)	inactive	–	–	–	inactive	inactive	8.33 µM (active)	inactive
COc1ccc(-c2ccc3ncc4c(c3c2)n(-c2ccc(N3CCNCC3)c(C(F)(F)F)c2)c(=O)n4C)cn1	16.5 nM (active)	0.59 µM (active)	0.0132 µM (active)	–	–	0.0148 µM (active)	7.43 µM (active)	0.0857 µM (active)	0.0037 µM (active)	–
Cc1cc(NC(=O)Nc2ccc(N(C)C)cc2)c2cc(F)cc(F)c2n1	inactive	inactive	–	inactive	inactive	–	–	inactive	inactive	–
COc1ccc(C=CC(=O)Nc2ccccc2C(=O)O)cc1OC	inactive	inactive	inactive	–	inactive	–	–	–	–	–

SMILES	Potency [1]	Potency [2]	Potency [3]	Potency [4]	Potency [5]	Potency [6]	Potency [7]	Potency [8]	Potency [9]	Potency [10]
Cn1c(=O)c(-c2c(Cl)cccc2Cl)cc2cnc(Nc3cccc(C(=O)O)c3)nc21	inactive	0.372 µM (active)	0.526 µM (active)	–	inactive	1.32 µM (active)	–	inactive	0.0935 µM (active)	0.743 µM (active)
CNc1nc(Nc2ccc(C(=O)N3CCOCC3)cc2OC)ncc1Cl	inactive	inactive	inactive	–	inactive	–	inactive	–	–	–
Cn1cc(-c2ccc3nnc(Sc4ccc5ncccc5c4)n3n2)cn1	inactive	11.8 µM (active)	0.0118 µM (active)	–	inactive	–	inactive	inactive	–	–
CCCC1OC2C[C@@H]3[C@H]4CCC5=CC(=O)C=C[C@]5(C)[C@H]4C(O)C[C@]3(C)[C@]2(C(=O)CO)O1 (stereo partly drawn)	inactive	inactive	–	inactive	–	–	–	–	20.9 µM (active)	–
CN(C)CCOc1ccc(C(=C(CCCl)c2ccccc2)c2ccccc2)cc1	inactive	inactive	–	inactive	inactive	–	–	inactive	inactive	–
CCCCC(F)(F)[C@@]1(O)CC[C@H]2[C@H](CC(=O)[C@@H]2CCCCCCC(=O)O)O1	inactive	inactive	inactive	–	inactive	–	inactive	inactive	–	–
N[C@@H](CC(=O)N1CCn2c(nnc2C(F)(F)F)C1)Cc1cc(F)c(F)cc1F	inactive	inactive	–	inactive	inactive	inactive	inactive	–	18.7 µM (active)	–
COC1CCC(C(=O)c2ccc3nc4c(cc3c2)CCCO4)CC1 (stereo not drawn)	inactive	inactive	–	23.5 µM (active)	–	–	–	–	–	–
CC(NCCc1ccc(O)cc1)C(O)c1ccc(O)cc1 (stereo not drawn)	inactive	inactive	inactive	–	–	inactive	inactive	inactive	inactive	inactive
O=C(c1ccc(C=Cc2n[nH]c3ccccc23)cc1)N1CCNCC1	4660 nM (active)	inactive	4.18 µM (active)	–	inactive	3.72 µM (active)	inactive	–	–	–
Cc1ccc(C(=O)N(CCCN)[C@@H](c2nc3cc(Cl)ccc3c(=O)n2Cc2ccccc2)C(C)C)cc1	16.5 nM (active)	0.0015 µM (active)	–	0.001 µM (active)	–	0.001 µM (active)	inactive	inactive	0.0017 µM (active)	0.001 µM (active)
CCN(CCO)CCCOc1ccc2c(Nc3cc(CC(=O)Nc4cccc(F)c4)[nH]n3)ncnc2c1	330 nM (active)	inactive	0.166 µM (active)	–	–	–	inactive	–	0.209 µM (active)	–
NC(=O)c1ccc(N(C(N)=O)c2c(F)cccc2F)nc1-c1ccc(F)cc1F	inactive	14.8 µM (active)	inactive	–	inactive	inactive	inactive	–	–	inactive
CC(=O)N1CCN(c2ccc(OCc3nn(C)c(C)c3-c3cccc4c(CCCOc5cc(C)c(Cl)c(C)c5)c(C(=O)O)n(Cc5cccnc5)c34)cc2)CC1	inactive	18.7 µM (active)	–	14.8 µM (active)	24.3 µM (active)	14.8 µM (active)	inactive	–	4.18 µM (active)	18.7 µM (active)
CN[C@@H](C)[C@H]1[C@H](O)C[C@@]2(C)[C@@H]3CC[C@H]4C(C)(C)[C@@H](NC)CC[C@@]45C[C@@]35CC[C@]12C	inactive	inactive	inactive	–	inactive	–	inactive	–	–	–
CCC(=O)NCC[C@@H]1CCc2ccc3c(c21)CCO3	inactive	inactive	inactive	–	inactive	–	–	inactive	inactive	–
CCC[C@H](Nc1nc(-c2ccc(NC(=O)NCC)c(OC)c2)ncc1C)c1cccnc1	93 nM (active)	–	0.0105 µM (active)	0.0187 µM (active)	0.0137 µM (active)	0.0066 µM (active)	–	–	0.0118 µM (active)	–
O=C1C(c2c(O)[nH]c3ccccc23)=Nc2ccccc21	inactive	0.59 µM (active)	–	0.59 µM (active)	–	–	inactive	–	–	–
O=C(CC12CC3CC(CC(C3)C1)C2)Nc1cccc2nc(NCCNCCO)ccc12	inactive	9.35 µM (active)	–	–	inactive	–	inactive	24.1 µM (active)	1.87 µM (active)	–
OC[C@H]1O[C@@H](O[C@H]2[C@@H](O)[C@@](O)(CO)O[C@@H]2CO)[C@H](O)[C@@H](O)[C@@H]1O	inactive	–	inactive	inactive	inactive	inactive	inactive	inactive	inactive	inactive
Cc1ccc2c(c1)C(=O)[C@]1(O)CCN(c3ccccc3)C1=N2	inactive	inactive	–	–	inactive	7.43 µM (active)	–	–	20.9 µM (active)	–
CCC[C@H](N[C@@H](C)C(=O)N1[C@@H]2CCCC[C@H]2C[C@H]1C(=O)O)C(=O)OCC	inactive	inactive	–	–	–	–	inactive	–	3.32 µM (active)	–
CC1(C)C(N(O)C(=O)Nc2ccc(Cl)cc2)N(c2ccc(Cl)cc2)C(=O)N1CC(=O)NN=CC=Cc1ccc([N+](=O)[O-])o1 (stereo not drawn)	inactive	–	18.7 µM (active)	23.5 µM (active)	–	–	–	–	–	–
